# Source: PubChem
# Only some compounds are listed: those with a hit (about 3.2% of all), similar ones and a draw of the others.
# ERa coact pot: enhances coactivator binding to human estrogen receptor alpha. TR-FRET ERalpha-LBD/SRC-Cy5 coactivator binding, 2 h; 100 = basal binding, no effect. coactivator binding (% of control), % at 25.6 µM. actives 1.3% (n = 86,000). AID 639; in the data active = activity above about 200%;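 note: binding measured in presence of low estradiol as agonist stimulus; 0% = peptide alone without receptor and 100% = receptor with peptide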
# ERb coact inh: blocks coactivator binding to human estrogen receptor beta. TR-FRET ER-beta LBD / SRC1-Cy5 peptide binding; receptor agonist-loaded with 1 µM estradiol. inhibition, % at 25.6 µM. actives 1.3% (n = 86,000). AID 633;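 active = compounds whose percent inhibition of the receptor-coactivator binding signal exceeds about 50% in the single-dose screen, limit read from the data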;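 note: 0% = receptor plus peptide wells without compound and 100% = peptide-only wells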
# MT1-MMP txn act: MT1-MMP promoter transcription activation | HT1080 MT1-MMP promoter luciferase reporter, luminescence, overnight; active compounds read high | activation factor at 10 µM | actives 0.16% (n = 86,000) | AID 750;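 active = activation factor of at least 2 for MT1-MMP transcription at 10 µM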
# Calb biofilm kill: kills Candida albicans biofilms | inhibition, % at 6 µM | AID 834 | C. albicans biofilm + clotrimazole, Alamar Blue | actives 0.14% (n = 85,000);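 active = inhibition above 20%; inactive = inhibition below 20%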;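 note: preformed 24 hr biofilms exposed to compound for 48 hr; 0% = biofilm without compound and 100% = blank killed by clotrimazole plus chlorhexidine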
# ERa coact inh: blocks coactivator binding to human estrogen receptor alpha; TR-FRET ER-alpha LBD / SRC-1 peptide, estradiol-bound; inhibition, % at 25.6 µM; actives 1.7% (n = 86,000); AID 629; in the data active = inhibition above about 50%;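 note: 0% = receptor plus peptide control and 100% = peptide only without receptor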
# EphB4 ephrin blk: EphB4-ephrin-B2 interaction antagonism | actives 0.15% (n = 97,000) | inhibition, % at 7 µM | AID 720 | EphB4 LBD / TNYL-RAW-Alexa532 peptide, fluorescence polarization | P54760;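 active = inhibition above the screen-wide mean inhibition plus 3 SD, cut at about 15% in these data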;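 note: 0% = DMSO wells and 100% = excess unlabeled TNYL-RAW peptide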
# Target sequence (P54760 whole entry, looked up, the tested form may be a part): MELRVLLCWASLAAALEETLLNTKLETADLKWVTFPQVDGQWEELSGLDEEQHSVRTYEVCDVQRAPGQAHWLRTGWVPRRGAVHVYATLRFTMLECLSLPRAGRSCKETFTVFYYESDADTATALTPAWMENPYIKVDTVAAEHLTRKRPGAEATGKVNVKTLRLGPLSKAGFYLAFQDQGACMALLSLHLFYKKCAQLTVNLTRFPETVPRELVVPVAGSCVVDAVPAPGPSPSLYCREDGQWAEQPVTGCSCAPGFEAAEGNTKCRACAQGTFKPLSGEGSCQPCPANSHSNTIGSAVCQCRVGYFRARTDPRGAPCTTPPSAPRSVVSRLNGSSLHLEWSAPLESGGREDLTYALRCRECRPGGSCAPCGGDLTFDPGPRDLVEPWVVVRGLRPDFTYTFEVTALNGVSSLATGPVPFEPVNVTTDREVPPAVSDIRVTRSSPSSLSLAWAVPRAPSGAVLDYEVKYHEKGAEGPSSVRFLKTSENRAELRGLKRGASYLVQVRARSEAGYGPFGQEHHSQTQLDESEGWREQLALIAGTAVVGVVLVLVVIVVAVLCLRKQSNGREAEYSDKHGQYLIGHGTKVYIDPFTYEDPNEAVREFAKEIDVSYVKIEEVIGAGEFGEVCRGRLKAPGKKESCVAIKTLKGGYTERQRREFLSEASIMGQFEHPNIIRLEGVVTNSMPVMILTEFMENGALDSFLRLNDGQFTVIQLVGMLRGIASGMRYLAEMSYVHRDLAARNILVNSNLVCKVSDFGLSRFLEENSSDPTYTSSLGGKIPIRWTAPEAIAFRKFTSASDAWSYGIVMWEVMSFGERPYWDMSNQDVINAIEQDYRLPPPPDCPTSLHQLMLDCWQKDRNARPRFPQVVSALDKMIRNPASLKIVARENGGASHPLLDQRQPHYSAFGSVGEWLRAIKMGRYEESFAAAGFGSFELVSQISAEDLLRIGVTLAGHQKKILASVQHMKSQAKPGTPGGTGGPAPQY
# * = called active by the depositor; . = no result given; [ ] = another dose, or the depositor's remark.
SMILES,ERa coact pot,ERb coact inh,MT1-MMP txn act,Calb biofilm kill,ERa coact inh,EphB4 ephrin blk
Nc1ccc2nc(-c3ccc(Cl)cc3)[nH]c2c1,72,44,.,-3,87*[fluorescence artefact?],.
CCn1c(C)[n+](CCOCC[n+]2c(C)n(CC)c3cc(Cl)c(Cl)cc32)c2cc(Cl)c(Cl)cc21,.,.,.,.,.,1
CCC(=O)Nc1cc(OC)c(NC(=O)c2ccccc2)cc1OC,59,53*[fluorescence artefact?],1.1,10,64*[fluorescence artefact?],1
O=C1CC(c2ccco2)Cc2nc(Nc3nc(-c4ccccc4)c4ccccc4n3)ncc21 (stereo not drawn),98,51*[fluorescence artefact?],1.1,2,43,-2
Cc1ccc(NC(=O)c2ccc(OC(=O)CCN3C(=O)c4ccccc4C3=O)cc2)cc1,372*[fluorescence artefact?],12,1.4,-3,21,6
Cc1ccccc1C(=O)Nc1ccc(Br)cn1,204*,-2,1.1,5,-5,3
CCC1CCCCN1C(=O)c1c[nH]c2ccc(S(=O)(=O)N(C)c3ccc(Cl)cc3)cc2c1=O (stereo not drawn),26,14,1.1,1,58*[fluorescence artefact?],3
COc1ccc(OC)c(NC(=O)Cc2nn(C)c(=O)c3ccccc23)c1,111,-23,1,4,-48,-2
O=C(Cc1ccc(Cl)cc1)Nc1ccc2oc(-c3ccncc3)nc2c1,456*,8,0.9,10,5,-8
COc1cc(C(=O)Nc2sc3c(c2C(=O)NCc2ccco2)CCCC3)cc(OC)c1OC,125,-9,1.3,2,-14,-2
CC(C)CCNC(=O)C1C2C=CC3(CN(Cc4ccccc4Cl)C(=O)C13)O2 (stereo not drawn),.,.,1.1,.,.,3
Cn1cccc1Cc1nnc(SCC(=O)NC2CCCC2)n1-c1ccc(F)cc1,107,-15,1.2,4,-8,-3
O=C(c1cccc(C(=O)N2CCN(c3ncccn3)CC2)c1)N1CCN(c2ncccn2)CC1,96,-11,1.2,11,-11,7
COC(=O)Cn1c(CCC(=O)O)ccc1-c1ccccc1,97,-2,1,31*,-7,-4
CC(=O)Nc1ccc2[nH]c3ccccc3c2c1,124,-3,1,7,-4,-4
COc1ccc2nc(NC(=O)c3cnccn3)sc2c1,46,50,0.6,8,75*[fluorescence artefact?],1
Oc1ccccc1-c1cc(-c2ccco2)[nH]n1,66,2,2.1*,7,7,-12
CCCC[C@@H]1C[C@H]1C(NC(=O)c1ccco1)c1ccccc1C(F)(F)F (stereo partly drawn),.,.,1.2,.,.,.
COC(=O)[C@@]1(Cc2ccccc2)C=C[C@@H](C)N1C,.,.,1,.,.,.
O=C(COc1ccccc1)Nc1ccc2c(c1)nc1n2CCOC1,125,-6,1.4,7,10,-10
Cn1cc(Cl)c(C(=O)OCC(=O)Nc2ccccc2)n1,.,.,.,.,.,15*
Cc1nn(Cc2ccccc2)c(C)c1NC(=O)CSc1nnc(-c2cc(Cl)ccc2O)n1C,58,47,1.1,.,53*,-1
COc1ccc(CCn2c(-c3ccco3)nc3oc4ccccc4c(=O)c3c2=O)cc1,123,8,1.3,3,16,.
CCN(CC)c1ccc2cc(-c3nnc(-c4ccc(Br)cc4)o3)c(=O)oc2c1,210*,33,1.3,3,33,-3
COC(=O)c1cn(NC(=O)c2cc(OC)c(OC)c(OC)c2)c(=O)c2ccccc12,92,17,1.1,0,58*[fluorescence artefact?],-2
SMILES,ERa coact pot,ERb coact inh,MT1-MMP txn act,Calb biofilm kill,ERa coact inh,EphB4 ephrin blk
CCOc1ccccc1N1CCN(Cc2cccc(OC)c2O)CC1,101,-1,1,-2,-10,2
Cc1csc(NC(=O)c2ccc(C)c(S(=O)(=O)N3CCCCC3)c2)n1,102,-3,1.2,9,-1,7
O=C1c2ccccc2C(=O)N1Cc1nc2ccccc2c(=O)n1Cc1ccco1,249*,58*[fluorescence artefact?],1.1,5,59*[fluorescence artefact?],.
C[C@]12CC[C@@H]3c4ccc(O)cc4[C@@H](O)C[C@H]3[C@@H]1CC[C@@H]2O,530*,12,1.1,2,0,.
CCc1ccc(C2CC(c3ccccc3C)n3nc(N)nc3N2)cc1 (stereo not drawn),108,5,1,0,-2,.
COc1cccc(OCc2nnc(SCC(=O)NCc3ccco3)n2C)c1,93,-5,1.1,3,-2,-8
